Screening data: PubChem BioAssay, several laboratories
ADAM17 inh – ADAM17 inhibitors, primary screen, biochemical, QFRET. recombinant ADAM17, EDANS/DABCYL FRET peptide cleavage. inhibition, % at 6.95 µM. AID 720648, 2013. Disintegrin and metalloproteinase domain-containing protein 17 (Homo sapiens), P78536. 0.83% of 370,000 active;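 active = inhibition above the mean of compounds lying between control limits plus 3 SD, set per campaign, cut at about 8.5% in these data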;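 note: 0% = DMSO-only wells as the low control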
ADAM10 inh – human ADAM10 inhibitors, primary screen, biochemical, QFRET, HTS. Disintegrin and metalloproteinase domain-containing protein 10 (Homo sapiens), O14672. recombinant ADAM10, EDANS/DABCYL FRET peptide cleavage, 3 h. inhibition, % at 7 µM. 0.62% of 370,000 active. AID 720582, 2013;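 active = inhibition above a per-campaign cutoff equal to the mean of compounds falling between control-based bounds plus 3 SD, cut at about 20% in these data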;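 note: 0% = DMSO wells while the 100% control is not disclosed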
Target sequence (O14672 214-748 limits assumed): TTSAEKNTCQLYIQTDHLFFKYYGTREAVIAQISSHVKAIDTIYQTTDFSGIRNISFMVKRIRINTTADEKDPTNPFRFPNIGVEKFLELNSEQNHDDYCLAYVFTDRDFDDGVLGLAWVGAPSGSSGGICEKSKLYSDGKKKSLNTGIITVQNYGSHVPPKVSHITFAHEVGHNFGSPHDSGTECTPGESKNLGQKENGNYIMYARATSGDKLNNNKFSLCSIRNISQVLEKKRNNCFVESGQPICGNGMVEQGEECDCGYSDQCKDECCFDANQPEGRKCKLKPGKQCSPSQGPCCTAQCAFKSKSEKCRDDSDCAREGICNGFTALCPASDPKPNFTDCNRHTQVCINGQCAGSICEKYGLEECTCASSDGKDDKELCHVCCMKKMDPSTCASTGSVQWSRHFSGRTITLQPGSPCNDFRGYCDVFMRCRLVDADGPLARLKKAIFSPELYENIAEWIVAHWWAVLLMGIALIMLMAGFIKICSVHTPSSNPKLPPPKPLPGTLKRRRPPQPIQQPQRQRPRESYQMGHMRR
FAS-TE inh – FAS thioesterase domain inhibitors, primary screen, biochemical, fluorescence intensity, uHTS. 0.67% of 360,000 active. inhibition, % at 15 µM. recombinant FAS-TE, OMFH fluorogenic substrate, fluorescence endpoint. Fatty acid synthase (Homo sapiens), P49327;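 active = compounds whose normalised, plate-corrected inhibition of enzyme fluorescence in the single-dose primary screen is 50% or more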;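 note: 0% = DMSO with enzyme and 100% = substrate without enzyme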
NR3A LBD binder – binders of NR3A ligand-binding domain, primary screen, biophysical, differential scanning fluorimetry, uHTS | Tm shift relative to glycine control, % at 25 µM | NR3A LBD differential scanning fluorimetry, Tm shift; 0% = protein alone, 100% = glycine-bound protein | AID 1259313, 2017 | 2.5% of 340,000 active;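 active = melting temperature shift of at least 10% of the positive control shift, at one fixed dose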
sPLA2-III inh – human group III sPLA2 inhibitors, primary screen, biochemical, QFRET, BODIPY PC-A2 liposome substrate; Group 3 secretory phospholipase A2 (Homo sapiens), Q9NZ20; QFRET BODIPY PC-A2 liposome hydrolysis, fluorescence; 0.56% of 370,000 active; inhibition, % at 12.2 µM;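 active = inhibition above mean plus 3 SD of compounds lying within the high and low control bounds, cut at about 19% in these data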;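 note: 0% = median of test compound wells and 100% = no enzyme DMSO wells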
Numbers without * were called inactive; i = inactive; / = no result given. An excerpt weighted towards active compounds, which were near 4.3% of everything screened.

SMILES	ADAM17 inh	ADAM10 inh	FAS-TE inh	NR3A LBD binder	sPLA2-III inh
N=c1c(-c2nc3ccccc3[nH]2)cc(C(=O)c2ccco2)nn1-c1ccccc1	-1	-5	3	-8	25*
Cc1cccc(NC(=O)c2ccc(F)c(S(=O)(=O)NCc3ccco3)c2)c1	-1	9	2	-3	-15
CN(C)CCCn1c(N)c(C#N)c2nc3ccccc3nc21	i	i	-42	-4	-6
CCCCCc1ccc(-c2cn(CCCOCc3ccccc3)nn2)cc1	2	2	26	-9	-11
CCO[C@H]1OC(C(=O)O)=C[C@@H](c2cn(C(C)=O)c3ccccc23)[C@@H]1CCCO	-1	2	-13	13*	2
COc1ccc(NC(=O)NCCC2=CCCCC2)cc1	2	-3	23	31*	-4
CCCN1C(=O)/C(=C/c2ccco2)SC1=Nc1ccc(OC)cc1	/	/	24	21*	/
O=C(NCC1CCN(Cc2ccc(F)cc2)CC1)Nc1cc(F)ccc1F	-1	-2	-4	10*	-12
CC(O)C(NS(=O)(=O)c1ccc(Cl)cc1)C(=O)OCC(=O)c1c[nH]c2ccccc12 (configuration not stated)	-1	12	3	2	-52
O=C(O)c1ccc(N/N=C/C=C/c2ccc([N+](=O)[O-])o2)cc1	5	4	-33	12*	-3
O=C(NCc1ccco1)c1cc([N+](=O)[O-])ccc1N1CCCCC1	1	3	14	-2	3
COc1ccc(/C=N/NC(=O)c2ccc(NC(=O)c3ccccc3Br)cc2)cc1	2	3	-6	27*	-9
CC(=O)N1CCOc2ccc(S(=O)(=O)N3CCC(C(=O)Nc4ccc(F)cc4)CC3)cc21	2	-3	3	4	-2
O=C(O)c1ccc(N=NNc2cccc([N+](=O)[O-])c2)cc1	2	0	0	-2	-2
O=C(NN1C(=O)/C(=C/c2ccc(O)c(O)c2)SC1=S)c1ccccc1	3	4	2	13*	-6
COc1ccccc1CCn1cnc(-c2cccc(Br)c2)c1C(C)C	5	7	/	/	3
C=CCOc1ccc(/C=C/C(=O)OCC(=O)NCCCc2ccccc2)cc1	-2	-5	8	15*	4
C=CCN(Cc1ccccc1)C(C#CC(=C)C)Cc1ccccc1 (configuration not stated)	-5	-8	/	/	9
CC(C)Cc1ccc(C(C)C(=O)OCC(=O)c2c[nH]c3ccccc23)cc1 (configuration not stated)	1	0	4	23*	-13
FC(F)(F)c1cccc(NC(=S)NC(c2ccccc2)c2ccccc2)c1	7	12	28	30*	-28
CC(=O)c1ccc(NC(=O)CSc2nnc(NC(=O)c3ccco3)s2)cc1	/	/	-4	19*	/
CCOc1ccc(/C=N/NC(=O)c2ccc(CSc3nc4ccccc4[nH]3)cc2)cc1	2	2	8	11*	-14
CCOC(=O)C1CCN(CC(O)COCc2ccccc2)CC1 (configuration not stated)	-1	-1	-2	14*	1
C=CC[C@H](CC(=O)NCCO)C(=O)N[C@@H](COC(=O)[C@H](CC=C)CC(=O)OC(C)(C)C)Cc1c[nH]c2ccccc12	-2	2	-3	4	-57
Oc1cccc(/C=N/Nc2cccc3cccnc23)c1	-7	0	14	32*	-12
SMILES	ADAM17 inh	ADAM10 inh	FAS-TE inh	NR3A LBD binder	sPLA2-III inh
CC(=O)c1ccc(NC(=O)Nc2ccccc2)cc1	-1	-3	2	27*	-18
NC(=O)N/N=C/c1cn(-c2ccccc2)nc1-c1ccccc1	0	5	2	-13	-9
CCCCCCCCN1C(=O)[C@@H](CC(=O)NCCc2ccccc2OC)C[C@@]2(C(=O)OC)C1=C[C@H](COCc1ccccc1)O[C@@H]2C	-5	-4	/	/	-14
O=C1C=C(O)CC(c2ccc(Cl)cc2)C1 (configuration not stated)	-4	8	1	-6	1
CCC(=O)Nc1nnc(SCC(=O)Nc2ccc3c(c2)OCO3)s1	1	-8	-3	28*	-3
O=C(c1ccco1)N1CCN(Cc2nnnn2CCc2ccccc2)CC1	2	5	-5	13*	1
NC(=O)[C@@H]1CCCN1C(=O)[C@H]1O[C@@H](n2ccc(N)nc2=O)[C@H](O)[C@@H]1O	-5	-10	/	/	6
Cc1cccc(C)c1NC(=O)CN(C)C(=O)Cc1cccc(C(F)(F)F)c1	-1	3	-2	12*	-7
CCOC(=O)C1C(C(C)=O)=C(c2ccccc2)c2ccccc2N1S(=O)(=O)C(F)(F)F (configuration not stated)	-6	-6	16	11*	0
Cc1nn(-c2ccccc2)c(C)c1C=NNC(=O)CSc1nc2ccccc2n1C	4	-4	/	/	11
O=C(Cn1c(-c2cncs2)nc2ccccc21)N1CCCCC1	-4	-6	/	/	6
CCOC(=O)[C@]12CCCC3=C1N(CCC3)C(=O)[C@@H](CC(=O)N1CCCC1)C2	0	-1	/	/	4
Cc1ccc(-c2ccc(C(=O)Nc3ccccc3)o2)c2ccccc12	-28	-80	24	-8	0
C/C(CC(=O)Nc1ccc(Cl)c(C(F)(F)F)c1)=N\NC(=O)c1ccccc1O	-2	-6	8	24*	-16
N#Cc1ccc(S(=O)(=O)N2CCCc3nc(-c4ccc(Br)cc4)ccc32)cc1	0	-1	/	/	-1
COc1cc(Cl)ccc1OCc1cc(C(=O)N2C[C@H]3CC[C@H]2C3)no1	-3	1	13	13*	-6
CN(Cc1ccccc1F)C(=O)Cn1c(-c2cncs2)nc2ccccc21	-1	-4	/	/	-2
CSCCC(NC(=O)c1ccc(C)o1)C(=O)O (configuration not stated)	-6	6	-5	15*	6
Cc1ccc2nc(NC(=O)c3ccc4c(c3)OCO4)sc2c1	-17	-45	-1	3	5
COc1ccc2nc(NC(=O)c3sc4nc(C)cc(C)c4c3N)sc2c1	-17	-37	-2	28*	1
CCOC(=O)Nc1cccc(Nc2ccccc2)c1	-2	-2	5	27*	-5
CN(CCc1ccccc1)C(=O)c1ccc2c(c1)ncn2C1CCCCC1	2	-10	/	/	-1
COc1ccc(-c2csc(C(O)c3ccc(F)c(F)c3)n2)cc1 (configuration not stated)	2	7	23	/	-18
O=C1CCC[C@H]2C[C@H](NCc3ccc(Cl)c(Cl)c3)CC[C@]23CCCN13	-3	-1	/	/	-1
